From PubChem BioAssay
pAkt inh: HTS Assay for Inhibitors of Akt Phophorylation: Primary Screen; actives 0.32% (n = 360,000); activity change, % for hits at 50 µM; AID 651550, 2012; Neuro2A IGF-stimulated pAkt S473 HTRF, 20 min; active compounds read low; in the data active means activity change below about -80%; inconclusive means mostly about -51% to -80%; further: on the % scale 0 is the no-effect control and ±100 the full control effect
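Neuro2A cells in DMEM with 0.5% FBS, overnight at 37 deg C, given compound at single 50 µM final, then IGF (6 nM final) for 20 min at 37 deg C. Lysed; phospho-Akt Ser473 by HTRF after 24 h, 665/615 ratio.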
PINK1 expr mod: A Quantitative High throughput Screen to Identify Chemical Modulators of PINK1 Expression; actives 0.2% (n = 410,000); Potency, µM (doses to about 76.6 µM), for inactives: at the top dose activation (PINK1 increase), actives largely listed as activators; PINK1 immunofluorescence, high-content cytometry, 24 h; active means well fitted activation curve with a large enough effect; inconclusive means small, poorly fitted or top-dose-only effect; cell line not stated here; further: potency means the concentration at half of the fitted maximal effect; % of control where 0% means no effect; nearly all actives have a fitted effect of over 65% in size
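Readout is PINK1 immunofluorescence, quantified alongside mitochondrial, cell and nuclear markers by laser-scanning microplate cytometry. Cells from a stable line were exposed to compound titrations (5 concentrations) for 24 hours, with CCCP controls.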
Vif-A3F inh: qHTS for Inhibitors of Vif-A3F Interactions: qHTS; AID 602313, 2012; actives 0.2% (n = 390,000); Potency, µM (titrated, usually from 46.1 µM), without a hit: at the highest dose activity, negative = active; HeLa A3F-eYFP + Vif (tagged APOBEC3F with the HIV-1 protein that degrades it), YFP fluorescence increase; further: potency means the concentration at half of the fitted maximal effect; % of control where 0% means no effect; nearly all actives have a fitted effect of over 65% in size
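HeLa cells stably expressing Vif plus C-terminally eYFP-tagged A3F were seeded, incubated overnight at 37 deg C, dosed with compound, incubated overnight again at 37 deg C. Yellow fluorescence (Ex 488/Em 500-530) reported blocked Vif-mediated A3F-eYFP degradation.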
Vif-APOBEC3G blk: qHTS for Inhibitors of Vif-A3G Interactions: qHTS. AID 602310, 2012. actives 0.076% (n = 410,000). Potency, µM (series often up to 46.1 µM), for inactives: at the highest dose activity, negative = active, most hits filed as inhibitors. HeLa A3G-eYFP + Vif (tagged APOBEC3G with the HIV-1 protein that degrades it), YFP fluorescence, overnight. DNA dC->dU-editing enzyme APOBEC-3G (Homo sapiens), Q9HC16; further: potency means the concentration at half of the fitted maximal effect; on the % scale 0 is the no-effect control and ±100 the full control effect; nearly all actives have a fitted effect of over 60% in size
Target sequence (Q9HC16 whole entry, looked up): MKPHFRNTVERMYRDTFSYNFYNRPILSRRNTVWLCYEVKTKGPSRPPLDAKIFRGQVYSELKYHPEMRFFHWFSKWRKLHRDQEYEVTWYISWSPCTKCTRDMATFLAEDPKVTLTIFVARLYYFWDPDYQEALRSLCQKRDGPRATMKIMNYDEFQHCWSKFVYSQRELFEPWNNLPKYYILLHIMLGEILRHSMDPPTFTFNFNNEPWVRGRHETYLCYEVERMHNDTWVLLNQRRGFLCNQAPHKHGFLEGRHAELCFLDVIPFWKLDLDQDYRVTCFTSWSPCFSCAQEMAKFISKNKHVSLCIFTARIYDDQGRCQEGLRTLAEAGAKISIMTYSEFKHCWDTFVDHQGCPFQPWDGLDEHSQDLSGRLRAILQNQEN
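HeLa cells stably expressing Vif and C-terminally eYFP-tagged A3G, seeded overnight at 37 deg C, then exposed to compound by pintool overnight at 37 deg C. Rise in yellow fluorescence (Ex 488/Em 500-530, Acumen) marks blocked Vif-driven A3G degradation.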
Glioma ERSR ind: qHTS for Inducers of the Endoplasmic Reticulum Stress Response (ERSR) in Human Glioma: qHTS | actives 0.02% (n = 420,000) | AID 602332, 2012 | Potency, µM, for the others: at the highest dose activation, actives largely listed as activators | U87-MG GRP78 promoter luciferase reporter, 16 h; further: potency means the concentration at half of the fitted maximal effect; series mostly up to about 76 µM; % of control where 0% means no effect; nearly all actives have a fitted effect of over 35% in size
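Stably transfected U87-MG human glioma cells carrying a GRP78-based luminescent sensor were seeded at 1000 cells/well, pin-dosed with compounds and incubated 16 h. Luciferase reagent was then added, and end-point luminescence was read after 10 min at room temperature.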
LDHA inh: qHTS assay for inhibitors of human lactate dehydrogenase; actives 0.15% (n = 480,000); L-lactate dehydrogenase A chain (Homo sapiens), P00338; activity change, % (values are at about 110 or 230 µM); purified LDHA, NADH/diaphorase-resazurin fluorescence; active compounds read low; in the data active means activity change below about -30%; inconclusive means mostly about -25% to -30%;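 further: plate controls were DMSO wells for no effect and wells without enzyme for full effect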
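LDH5 2 nM; NADH 0.06 mM, pyruvate 0.2 mM; 200 mM Tris pH 7.4, EDTA, Tween-20; 5 min RT. Detection: diaphorase 0.133 mg/mL + resazurin 37 µM, fluorescence ex540/em590 at 0 and 20 min; normalized to enzyme-free and DMSO wells.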
Numbers without * were called inactive; i = inactive; ? = inconclusive; . = not tested or not shown; ! = a repeat was not active; [ ] = another dose, or the depositor's remark. Rows were chosen to be rich in hits. Some 0.74% of all compounds tested hit in one or more screens of this group. Unless noted, the call rests on the fitted dose curve; in most records, active means well fitted curve in the direction sought with a large enough effect; inconclusive means small, poorly fitted or top-dose-only effect, or another doubt; inactive means no such curve, though single readings can be large; an effect the other way counts as inactive or inconclusive.

SMILES	pAkt inh	PINK1 expr mod	Vif-A3F inh	Vif-APOBEC3G blk	Glioma ERSR ind	LDHA inh
CN1C(=O)/C(=C/c2ccccc2OCc2ccc(F)cc2)N(C)C1=S	i	?	3.5µM*	-3%	-3%	-1
O=C(CCc1ncc(-c2ccc(F)cc2)o1)N1CCN(c2ccc([N+](=O)[O-])cc2)CC1	.	.	.	.	.	-1
OCCNCCOc1ccccc1F	-107%*	0%	4%	0%	-4%	-4
N#Cc1ccc(OCc2cccc3ccccc23)c(Cl)c1	.	.	.	.	.	17
CC(=O)Nc1ncc([N+](=O)[O-])s1	.	.	.	.	-2%	.
O=C(CSc1ccc2ccccc2c1)Nc1ccncc1	i	13µM*	0%	2%	-1%	4
O=C(CNCCN1CCOCC1)Nc1ccccc1Sc1ccccc1	i	0%	7%	-6%	-4%	-31*
CC(NC(=O)c1ccc(F)cc1)c1cccc(NS(C)(=O)=O)c1 (stereo not drawn)	.	.	.	.	.	1
C=CCN(C(=O)Cc1nn(C)c(=O)c2ccccc12)C(C)C	.	.	.	.	.	-2
O=c1[nH]c(/C=C/c2ccc(Br)cc2)nc2ccccc12	i	4%	4%	0%	1%	2
CCOc1ccccc1N1CC(C(=O)Nc2ccc(C(=O)O)cc2)CC1=O (stereo not drawn)	-112%*	1%	1%	1%	-2%	-4
COc1ccc(OCCCN)cc1	.	.	.	.	.	-9
O=S(=O)(c1ccc(Cl)cc1)N1CCC(N2CCCCCC2)CC1	-119%*	-1%	0%	0%	0%	-23
COc1ccc(Br)cc1CN1CCCC(C(=O)N2CCCCCC2)C1 (stereo not drawn)	i	1%	-1%	0%	-6%	-33*
Cc1cc(C(=O)OCC(=O)N(C)Cc2ccc(F)cc2)c2ccccc2n1	.	.	.	.	.	7
CCOc1ccc(C2c3c(ncn(-c4ccccc4)c3=N)Oc3ccc4ccccc4c32)cc1OCC (stereo not drawn)	.	.	.	.	.	23
COC(=O)c1ccccc1-c1c2ccc(=N)cc-2oc2cc(N)ccc12	i	40µM*	21%	10%	-1%	-58*
CCC(C)n1nnc2c(=O)oc3ccccc3c21 (stereo not drawn)	-92%*	3%[38.3 µM]	-15%	-4%	6%	-2
C/C(=N/NC(N)=S)c1ccc(Br)s1	i	-1%	11µM*	13%	-4%	-3
Cc1cc(C(=O)OCC(=O)c2cccc3ccccc23)c2ccccc2n1	.	.	.	.	.	-35*
C(=N\n1cnnc1)/c1ccc(OCc2cccc3ccccc23)cc1	-134%*	0%	4%	-6%	0%	2
Cn1cc(CNC(=O)Nc2ccc3c(c2)OCO3)cn1	-106%*	0%	-5%	-1%	4%	-3
COc1ccc(-c2cc(=O)oc3c(O)c(O)ccc23)cc1	i	-1%	-18%	2%	-5%	12
Nc1c(C(=O)Nc2ccccc2F)sc2nc(Cc3ccccc3)cc(C(F)(F)F)c12	-109%*	?	?	0%	-3%	-10
CCCCSc1nc2c(c(=O)n(C)c(=O)n2C)n1C/C=C/c1ccccc1	.	.	.	.	.	-18
SMILES	pAkt inh	PINK1 expr mod	Vif-A3F inh	Vif-APOBEC3G blk	Glioma ERSR ind	LDHA inh
Cc1cc(N/N=C/c2c(O)ccc3ccccc23)nc(NCc2ccccc2)n1	.	.	.	.	.	14
CCN1C(=O)/C(=C/C=C2/Sc3ccccc3N2CCO)SC1=S	i	-1%	-30%	-11%	1%	-5
COCCNC(=S)N(C)[C@H]1C[C@H]2c3cc(-c4ccccc4)ccc3CCN2C(=O)[C@H]1[C@H](C)O	i	0%	-16%	2%	-4%	-32*
O=C1c2ccccc2C(=O)c2c(/C=C/N3CCCCC3)ccnc21	i	8%	22µM*	?	-1%	27
O=C(NCc1ccccc1)c1ccc(-c2csc(C3CC3)n2)cc1	.	.	.	.	.	17
CC(C)OC(=O)c1cc(NC(=S)Nc2ccc([N+](=O)[O-])cc2)cc(C(=O)OC(C)C)c1	i	14µM*	-6%	2%	-3%	3
CCc1ccc(CNC(=O)c2ccc(-c3nc(CS(=O)(=O)c4ccccc4)c(C)o3)cc2)cc1	.	7%	-1%	-7%	6%	2
Cc1c(C#N)c(N)nc2c3c(sc12)NC(=O)CC3c1ccccc1 (stereo not drawn)	i	?	8%	1%	-1%	-31*!
Oc1ccc(Oc2ccc3c(C(F)(F)F)cc(C(F)(F)F)nc3n2)cc1	-116%*	5%	-11%	-9%	-3%	6
COc1ccc(Cl)cc1NC(=O)CSc1nc2c(oc3ccccc32)c(=O)n1Cc1ccco1	.	0%	5%	8%	-1%	-8
COc1ccc(NC(=O)CC2SCCNC2=O)c(OC)c1 (stereo not drawn)	.	.	.	.	.	-6
C=CC[n+]1ccc(/C=C2\C=Cc3cc(C)ccc3N2CC)c2ccccc21	i	3.2µM*	-2%	11%	-3%	9
CN1C(=O)CC(N2CCN(CC(=O)N3CCCC3)CC2)C1=O (stereo not drawn)	-113%*	0%	.	-2%	-3%	-5
CCCCn1nc(C(=O)NCc2ccccn2)c2ccccc2c1=O	.	.	.	.	.	-2
O=Cc1cccn1-c1ccccc1F	.	.	.	.	.	5
COc1ccc(CN2CCN(Cc3ccc(Br)cc3)CC2)c(OC)c1OC	i	6%	4%	3%	-4%	-30*
CCc1cc(CC)n(-c2nc3c(c(=O)n(CC(N)=O)c(=O)n3C)n2CCC(C)C)n1	.	.	.	.	.	1
CCCCCn1c(Sc2ccc(C)cc2)nc2c1c(=O)[nH]c(=O)n2C	.	.	.	.	.	-7
COc1cc(-c2nnc(SCC(=O)Oc3ccccc3Cl)o2)cc(OC)c1OC	.	1%	4%	2%	22µM*	3
CN1CCN(CCOCCOc2ccc(Br)cc2Cl)CC1	i	0%	-3%	-2%	1%	-38*
COc1cc(C(=O)Nc2nnc(C(C)C)s2)cc(Cl)c1OCC(C)C	.	.	.	.	.	7
O=C(O)/C=C/c1cc(Cl)c(OCc2ccccc2)c(Cl)c1	.	.	.	.	.	-6
CCCc1cc(=O)oc2cc(C)cc(OCC(=O)N[C@H](CO)[C@H](C)CC)c12	.	.	.	.	.	6
O=C(COc1ccccc1/C=C1\SC(=S)NC1=O)Nc1ccc(F)cc1	i	32µM*	?	-6%	-1%	-10
